Laboratory results taken from PubChem BioAssay AID1159580 (chemical genetic matrix, 2015).
In all, about 5,500 compounds went through this assay and about 2,000 (36%) were called active. Not shown: some 18% with an inconclusive outcome. No stated cut-off is given here; in the data, active means normalized growth mostly below about 0.91 (no sharp cut-off); inconclusive means no clear call, values can overlap the other calls; inactive means mostly above about 0.92. This is one part of the list.

Test: chemical genetic growth profiling, strain panel (AID 1159580);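 further: tested at 20 µM; growth read once vehicle control cultures reached saturation at 30 °C; 1 = growth at the plate median or of vehicle wells; lower values mean less growth of the strain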
Details: growth OD

Measured: normalized growth

COP(=O)(NC(C)=O)SC (stereo unspecified)
inactive: S. cerevisiae deletion strains, locus YAL013W, strain DEP1, hits give low values 1.01 | S. cerevisiae deletion strains, locus YBR021W, strain FUR4, hits give low values 1 | S. cerevisiae deletion strains, locus YBR229C, strain ROT2, hits give low values 1.01 | S. cerevisiae deletion strains, locus YCL029C, strain bik1, hits give low values 1 | S. cerevisiae deletion strains, locus YDL035C, strain GPR1, hits give low values 1.01 | S. cerevisiae deletion strains, locus YDL074C, strain BRE1, hits give low values 1.04 | S. cerevisiae deletion strains, locus YDL101C, strain DUN1, hits give low values 1.01 | S. cerevisiae deletion strains, locus YDL134C, strain PPH21, hits give low values 1.01 | S. cerevisiae deletion strains, locus YDL185W, strain tfp1, hits give low values 1 | S. cerevisiae deletion strains, locus YDL192W, strain arf1, hits give low values 0.996 | S. cerevisiae deletion strains, locus YDR101C, strain arx1, hits give low values 1 | S. cerevisiae deletion strains, locus YDR150W, strain NUM1, hits give low values 0.997 | S. cerevisiae deletion strains, locus YDR162C, strain NBP2, hits give low values 1.04 | S. cerevisiae deletion strains, locus YDR318W, strain mcm21, hits give low values 0.996 | S. cerevisiae deletion strains, locus YDR388W, hits give low values 0.983 | S. cerevisiae deletion strains, locus YDR502C, strain sam2, hits give low values 0.996 | S. cerevisiae deletion strains, locus YEL061C, strain CIN8, hits give low values 1 | S. cerevisiae deletion strains, locus YER110C, hits give low values 0.994 | S. cerevisiae deletion strains, locus YER155C, strain BEM2, hits give low values 1.01 | S. cerevisiae deletion strains, locus YER167W, strain BCK2, hits give low values 0.989 | S. cerevisiae deletion strains, locus YGL078C, strain dbp3, hits give low values 0.994 | S. cerevisiae deletion strains, locus YGL086W, strain mad1, hits give low values 0.994 | S. cerevisiae deletion strains, locus YGL248W, strain PDE1, hits give low values 1 | S. cerevisiae deletion strains, locus YGR078C, strain PAC10, hits give low values 1.04 | S. cerevisiae deletion strains, locus YGR135W, strain pre9, hits give low values 1 | S. cerevisiae deletion strains, locus YGR229C, strain SMI1, hits give low values 1.04 | S. cerevisiae deletion strains, locus YGR252W, strain gcn5, hits give low values 0.976 | S. cerevisiae deletion strains, locus YHR030C, strain SLT2, hits give low values 1.01 | S. cerevisiae deletion strains, locus YHR079C, strain IRE1 (second series), hits give low values 0.998 | S. cerevisiae deletion strains, locus YHR094C, strain hxt1, hits give low values 0.991 | S. cerevisiae deletion strains, locus YHR129C, strain ARP1, hits give low values 1.01 | S. cerevisiae deletion strains, locus YHR200W, strain rpn10, hits give low values 1 | S. cerevisiae deletion strains, locus YIL066C, strain RNR3, hits give low values 1.04 | S. cerevisiae deletion strains, locus YIL073C, strain SPO22, hits give low values 1.03 | S. cerevisiae deletion strains, locus YIL125W, strain kgd1, hits give low values 0.997 | S. cerevisiae deletion strains, locus YIR030C, strain dcg1, hits give low values 1 | S. cerevisiae deletion strains, locus YJL095W, strain BCK1, hits give low values 1.01 | S. cerevisiae deletion strains, locus YJL134W, strain LCB3, hits give low values 1 | S. cerevisiae deletion strains, locus YJL168C, strain set2, hits give low values 0.989 | S. cerevisiae deletion strains, locus YJL187C, strain SWE1 (second series), hits give low values 1.01 | S. cerevisiae deletion strains, locus YJR043C, strain POL32, hits give low values 1.02 | S. cerevisiae deletion strains, locus YJR075W, strain HOC1, hits give low values 1.03 | S. cerevisiae deletion strains, locus YKL009W, strain mrt4, hits give low values 1.01 | S. cerevisiae deletion strains, locus YKL068W, hits give low values 1.01 | S. cerevisiae deletion strains, locus YKL085W, strain MDH1 (second series), hits give low values 0.997 | S. cerevisiae deletion strains, locus YKL085W, strain MDH1, hits give low values 0.997 | S. cerevisiae deletion strains, locus YKL190W, strain CNB1, hits give low values 1.03 | S. cerevisiae deletion strains, locus YKR001C, strain vps1, hits give low values 0.996 | S. cerevisiae deletion strains, locus YLR039C, strain RIC1, hits give low values 1.05 | S. cerevisiae deletion strains, locus YLR058C, strain SHM2, hits give low values 1.01 | S. cerevisiae deletion strains, locus YLR102C, strain apc9, hits give low values 0.994 | S. cerevisiae deletion strains, locus YLR262C, strain YPT6, hits give low values 1.02 | S. cerevisiae deletion strains, locus YLR268W, strain sec22, hits give low values 0.999 | S. cerevisiae deletion strains, locus YLR330W, strain CHS5, hits give low values 1.01 | S. cerevisiae deletion strains, locus YLR342W, strain FKS1 (second series), hits give low values 1.01 | S. cerevisiae deletion strains, locus YLR371W, strain rom2, hits give low values 1 | S. cerevisiae deletion strains, locus YLR418C, strain cdc73, hits give low values 0.998 | S. cerevisiae deletion strains, locus YML016C, strain PPZ1, hits give low values 1.01 | S. cerevisiae deletion strains, locus YML032C, strain rad52, hits give low values 0.999 | S. cerevisiae deletion strains, locus YML124C, strain tub3, hits give low values 0.997 | S. cerevisiae deletion strains, locus YMR078C, strain ctf18, hits give low values 0.995 | S. cerevisiae deletion strains, locus YMR223W, strain ubp8, hits give low values 1 | S. cerevisiae deletion strains, locus YMR263W, strain SAP30, hits give low values 1.04 | S. cerevisiae deletion strains, locus YMR307W, strain GAS1, hits give low values 1.05 | S. cerevisiae deletion strains, locus YNL067W, strain RPL9B, hits give low values 1.03 | S. cerevisiae deletion strains, locus YNL128W, strain TEP1, hits give low values 1.01 | S. cerevisiae deletion strains, locus YNL153C, strain GIM3, hits give low values 1.02 | S. cerevisiae deletion strains, locus YNL233W, strain BNI4, hits give low values 1.01 | S. cerevisiae deletion strains, locus YNL250W, strain rad50, hits give low values 0.986 | S. cerevisiae deletion strains, locus YNL271C, strain bni1, hits give low values 0.993 | S. cerevisiae deletion strains, locus YNL298W, strain CLA4, hits give low values 0.995 | S. cerevisiae deletion strains, locus YNL307C, strain MCK1, hits give low values 0.995 | S. cerevisiae deletion strains, locus YNL322C, strain KRE1, hits give low values 1.01 | S. cerevisiae deletion strains, locus YNR052C, strain pop2, hits give low values 0.998 | S. cerevisiae deletion strains, locus YOL006C, strain TOP1, hits give low values 1.05 | S. cerevisiae deletion strains, locus YOL012C, strain htz1 0.88 | S. cerevisiae deletion strains, locus YOL147C, strain pex11, hits give low values 0.988 | S. cerevisiae deletion strains, locus YOR061W, strain CKA2, hits give low values 1.01 | S. cerevisiae deletion strains, locus YOR069W, strain VPS5, hits give low values 1.01 | S. cerevisiae deletion strains, locus YOR136W, strain idh2, hits give low values 1 | S. cerevisiae deletion strains, locus YOR144C, strain elg1, hits give low values 0.995 | S. cerevisiae deletion strains, locus YOR184W, strain ser1, hits give low values 1.01 | S. cerevisiae deletion strains, locus YOR316C, strain cot1, hits give low values 0.999 | S. cerevisiae deletion strains, locus YPL055C, strain LGE1, hits give low values 1.09 | S. cerevisiae deletion strains, locus YPL241C, strain CIN2, hits give low values 1.01 | S. cerevisiae deletion strains, locus YPR119W, strain clb2, hits give low values 0.993 | S. cerevisiae deletion strains, locus YPR141C, strain kar3, hits give low values 0.994 | S. cerevisiae deletion strains, locus YPR163C, strain tif3, hits give low values 0.998 | S. cerevisiae deletion strains, locus YPR167C, strain met16, hits give low values 0.997 | S. cerevisiae deletion strains, strain wtn01, hits give low values 0.993 | S. cerevisiae strains, strain wild type, hits give low values 1.01
